# DT40 TDP1 CPT – DT40-hTDP1 cell growth loss with CPT. chicken DT40 Tdp1-/-;hTDP1 cells + 20 nM CPT, ATP luminescence, 48 h. Potency, µM (highest dose often 46.2 µM), inactives show top-dose activity change, negative = growth inhibition, actives largely listed as inhibitors. hit rate 12% among 420,000; note: potency is the fitted concentration of half-maximal effect; nearly all actives have a fitted effect of over 55% in size
#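 Chicken DT40 Tdp1-/- cells stably complemented with human TDP1 were seeded at 400 cells/well in medium containing 20 nM camptothecin, exposed to pin-transferred compounds, and grown at 37 °C for at least 48 hr. Viability was read as ATP luminescence.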
# Gal4-VP16 FLuc – counter-screen for ROR gamma inhibitors: Gal4-VP16 reporter; Drosophila S2 Gal4-VP16 UAS-luciferase, luminescence, 20 h; Potency, µM (doses to about 53.6 µM), inactives show at the highest dose activity, negative = inhibition, actives largely listed as inhibitors; hit rate 3.5% among 310,000; AID 2546;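 note: Gal4-VP16 expression switched on by copper sulfate through the metallothionein promoter; potency is the fitted concentration of half-maximal effect; nearly all actives have a fitted effect of over 50% in size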
# RORgamma inh – inhibitors of mouse ROR gamma transcriptional activity; Drosophila S2 Gal4-RORgamma UAS-luciferase reporter, 20 h; Potency, µM (top dose mostly 53.6 µM), without a hit: at the top dose activity change, negative = inhibition, most hits filed as inhibitors; hit rate 5.4% among 310,000; note: potency is the fitted concentration of half-maximal effect; nearly all actives have a fitted effect of over 60% in size
# Target sequence (P51450 whole entry, looked up, the tested form may be a part): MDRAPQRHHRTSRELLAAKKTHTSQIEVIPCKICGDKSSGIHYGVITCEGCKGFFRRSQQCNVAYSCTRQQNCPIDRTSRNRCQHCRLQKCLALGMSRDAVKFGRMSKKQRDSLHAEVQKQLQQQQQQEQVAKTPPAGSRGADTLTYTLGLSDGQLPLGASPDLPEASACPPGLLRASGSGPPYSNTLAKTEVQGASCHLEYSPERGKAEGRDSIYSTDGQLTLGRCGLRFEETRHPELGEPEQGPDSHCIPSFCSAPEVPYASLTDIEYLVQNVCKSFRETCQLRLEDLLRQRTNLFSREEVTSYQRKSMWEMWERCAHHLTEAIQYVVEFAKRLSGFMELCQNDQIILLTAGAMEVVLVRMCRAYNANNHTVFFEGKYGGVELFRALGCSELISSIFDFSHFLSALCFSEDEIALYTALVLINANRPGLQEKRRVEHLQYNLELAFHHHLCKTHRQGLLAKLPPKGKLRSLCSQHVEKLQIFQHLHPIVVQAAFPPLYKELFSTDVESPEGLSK
#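 Drosophila S2 cells stably expressing Gal4-DBD/mouse RORγ fusion under metallothionein promoter plus UAS-luciferase; compound 1 h, then 700 uM CuSO4 induction for 20 h at ambient temperature; inhibition read as reduced luminescence.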
# ELG1 repair inh – blocks ELG1-dependent DNA repair in HEK293T cells; HEK293T ELG1-luciferase reporter, luminescence, 16 h; DNA damage induced by 5-fluorouridine; Potency, µM (titrated, usually from 46.1 µM), for inactives: at the top dose activity change, negative = inhibition, usual class: inhibitors; hit rate 2.3% among 330,000; AID 504467; note: potency is the fitted concentration of half-maximal effect; nearly all actives have a fitted effect of over 55% in size
#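 Quantitative HTS, concentration-response format. 2,000 cells/well co-treated with 5-fluorouridine and compound, 16 hr in 5% CO2 at 37 °C; ONE-Glo luminescence read after 30 min.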
# IL1B secr inh – inhibitors of inflammasome signaling (IL-1 beta secretion); THP-1 LPS/ATP IL-1B secretion, AlphaLISA, 16 h; active compounds read low; activity change, % at 57.5 µM; hit rate 4.7% among 360,000; AID 743279; in the data active = activity change below about -50%; inconclusive = mostly about -30% to -49%
#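 THP-1 cells pretreated 1 hr with compounds (up to 57.5 uM final), then stimulated with LPS (250 ng/mL final) plus ATP (1.25 mM final); secreted IL-1B measured by AlphaLISA after 16 hr, decreased signal indicating inhibition.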
# DT40 TDP1 no CPT – qHTS for Inhibitors of human tyrosyl-DNA phosphodiesterase 1 (TDP1): qHTS in cells in absence of CPT | hit rate 15% among 420,000 | DT40 Tdp1-/- hTDP1 cells, no CPT, ATP luminescence, 48 h | AID 686978, 2013 | Potency, µM (series often up to 46.2 µM), for inactives: at the top dose activity change, negative = growth inhibition, actives largely listed as inhibitors; note: potency is the fitted concentration of half-maximal effect; nearly all actives have a fitted effect of over 55% in size
#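 Luminescent ATP content (CellTiter-Glo) served as the growth readout. Knockout chicken DT40 cells expressing human TDP1 were exposed to compounds without camptothecin for a minimum 48 hr at 37 °C.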
# * = called active by the depositor; ? = inconclusive; · = no result shown; [ ] = dose if it differs, or a comment. Compounds with a hit are over-represented: about 21% of the library has one in this group of screens. Unless noted, calls come from the whole dose curve; as a rule, active = well fitted curve in the direction sought with a large enough effect; inconclusive = small, poorly fitted or top-dose-only effect, or another doubt; inactive = no such curve, though single readings can be large; an effect the other way counts as inactive or inconclusive. % is set by controls: 0 for no effect and ±100 for the full control effect.
SMILES,DT40 TDP1 CPT,Gal4-VP16 FLuc,RORgamma inh,ELG1 repair inh,IL1B secr inh,DT40 TDP1 no CPT
Cc1cc(Br)ccc1SCC(=O)OC/C(O)=C(\C#N)c1nc2ccccc2[nH]1,?,?,0%,7%,0,21µM*
COc1ccc(NC(=O)CSc2cc(C)nc3c(-c4ccccc4)cnn23)cc1,25%,-9%,-9%,-3%,20,?
O=C(c1cnccn1)N1CCC2(CC1)CN(c1cccc(-c3ccccc3)c1)C2,18µM*,5µM*,-3%,·,·,?
COc1ccc(C2=NN(C(=O)c3cccs3)C(c3ccccc3OC)C2)cc1OC (centres undefined),?,1%,-18%,?,-84*,?
CCC(C(=O)NC(C)(C)C)N(Cc1ccc(OC)cc1)C(=O)c1snc(C(N)=O)c1N (centres undefined),-23%,·,·,·,-3,?
CC12CC3(C)CC(C)(C1)CC(C(=O)NCC(=O)O)(C2)C3,5%,3%,28%,?,4,-6%
CCOc1cccc(C(=O)Nc2ccc(NC(=O)c3ccccc3)c(C)c2)c1,?,0%,18%[1.91 µM],-22%,-22,?
O=C(NC1CCCC1)c1ccc(CSc2nc3cccnc3n2Cc2ccccc2F)cc1,?,·,·,·,·,21µM*
C#C[C@]1(O)CC[C@H]2[C@@H]3CCC4=C(CCC(=O)C4)[C@H]3CC[C@@]21C,?,6%,43%,5%,-5,7.2µM*
CO[C@H]1CN(C)C(=O)c2cc(NC(=O)c3cc(C)on3)ccc2OC[C@@H](C)N(C(=O)C2CC2)C[C@H]1C,1%,·,·,·,-5,-7%
COc1cccc(-c2cnc3c(NC=O)cc(-c4ccc(O)c(OC)c4)cn23)c1,-89%,·,·,·,40,2.3µM*
C[C@H]1COC(=O)CC/C=C\C[C@H](CC(=O)N(CCO)Cc2ccccc2)C(=O)N1,5%,·,·,28%,19,-1%
COc1cc2oc3ccccc3c2cc1N(CC(=O)N1CCCCC1)S(=O)(=O)c1ccc(C)cc1,?,1%,0%,·,8,23µM*
S=c1[nH]nc(-c2ccccc2Br)n1Cc1ccccc1,1%,6.3µM*,4.5µM*,-4%,14,-2%
N/C(Cc1ccc([N+](=O)[O-])cc1)=N\OC(=O)c1ccc(Br)cc1,?,?,-65%,?,?,?
CCN(CC)CCN(C(=O)c1ccco1)c1nc2c(C)cccc2s1,15µM*,·,·,·,·,21µM*
Fc1ccc(-c2csc3ncnc(Nc4ccc(N5CCOCC5)cc4)c23)cc1,15µM*,-5%,13%,-25%,-58*,23µM*
C[C@]12c3[nH]c4ccc(Cl)cc4c3CCN1C(=O)[C@@H](CC(=O)NCCC1=CCCCC1)C[C@@H]2C(=O)N1CCCCC1,-28%,·,·,?,-9,-22%
CC1CCc2nc(NC(=O)Nc3ccc4c(c3)OCO4)sc2C1 (centres undefined),?,7%,-20%,?,-75*,?
CCC(=O)Nc1ccc(C(=O)NNC(=O)CCCCC(=O)NNC(=O)c2ccc(NC(=O)CC)cc2)cc1,3%,·,·,·,-5,-21%
NC(=O)CSC1=N/C(=C\c2ccco2)C(=O)N1c1ccc(OC(F)F)cc1,?,?,?,-17%,-9,13µM*
CC(Sc1nc(N(C)C)nc(N2CCOCC2)n1)C(=O)Nc1ccccc1 (centres undefined),-26%,·,10%[0.365 µM],-16%,9,7.3µM*
CC(C)C(=O)N1CCC1(C)C(=O)Nc1cc(-c2ccccc2)nn1C (centres undefined),?,·,·,·,10,-28%
Cn1c(=O)c2c(nc(Br)n2Cc2nnc(N)s2)n(C)c1=O,14%,-4%,7%,2%,-14,11%
C/C=C\C1=C(CO)[C@H](O)[C@H]2OC2[C@@H]1O (some centres undefined),·,8%[10 µM],0%[10 µM],·,·,·
SMILES,DT40 TDP1 CPT,Gal4-VP16 FLuc,RORgamma inh,ELG1 repair inh,IL1B secr inh,DT40 TDP1 no CPT
CC(=O)c1cccc(S(=O)(=O)N2CCC(C(=O)Oc3ccc(-c4nnco4)cc3)CC2)c1,0%,·,·,9%,2,1%
Cc1cccc(N2CCN(C(=O)C3CCN(S(=O)(=O)c4cccnc4)CC3)CC2)c1C,18µM*,8%,17%,-20%,21,16µM*
Cc1ccc(N(CC(=O)NC(C)C)C(=O)CCC(=O)Nc2ccccn2)c(C)c1,-4%,·,·,·,?,-1%
CSc1ccc(CNC(=O)C2(C)CCCN2CC(C)C)cc1 (centres undefined),18µM*,·,·,·,10,16µM*
O=C(CNS(=O)(=O)c1ccccc1)NCC(=O)OCc1ccc(Br)cc1,21µM*,-3%,2%,15%,8,?
CCN(c1ccccc1)S(=O)(=O)c1ccc2c(c1)CCCN2C(C)=O,-27%,17%,-3%,3%,22,?
Nc1nonc1-n1nnc(C(=O)N/N=C/c2ccccc2F)c1CN1CCc2ccccc21,1%,-11%,?,-7%,-10,-26%
COc1ccc(CC(=O)NC(c2ccccc2)c2ccc(C)cc2)c(OC)c1 (centres undefined),?,8%,-24%,?,-13,18µM*
CC1CCCN(CCCOc2ccc(Br)cc2Cl)C1 (centres undefined),?,11%,28%,?,-90*,?
O=C(N/N=C/c1ccc(OCc2ccccc2)cc1)c1ccco1,?,-2%,?,?,24,?
O=C(Cc1ccc(NC(=O)C2CCCN(C(=O)C3CCCC3)C2)cc1)Nc1cccc(C(=O)N2CCCC2)c1 (centres undefined),?,·,·,·,18,?
Cc1ccc(CC(=O)Nc2cc(C)ccn2)cc1,1%,10%,29%,16%,?,19%
O=C(Cc1ccc(Cl)cc1)Nc1ccc(-c2nnc(-c3ccco3)o2)cc1,-20%,?,?,?,3,-26%
CCN(C[C@H]1N[C@@](CC)(C(=O)OC)[C@H]2C(=O)N(C)C(=O)[C@@H]12)C(=O)C1CCCCC1,-1%,·,·,12%,0,-3%
CSc1ccccc1NC(=O)c1cc2ncc(Br)cn2n1,-25%,-10%,4%,?,25,-15%
CCc1ccccc1NC(=O)Cn1c(=O)n(Cc2ccc(OC)cc2)c(=O)c2oc3ccccc3c21,9.2µM*,·,·,·,·,?
COc1ccc(Cc2noc(CN3CCN(C4CCc5ccccc5C4)CC3)n2)cc1OC (centres undefined),?,-29%,-5%,?,-18,21µM*
CCOc1ccc(NC(=O)CC2Nc3ccccc3NC2=O)cc1 (centres undefined),-5%,-7%,3%,15%,-8,6%
CCOC(=O)Cn1c(=O)oc2cc(S(=O)(=O)Nc3cc(OC)cc(OC)c3)ccc21,16µM*,·,·,·,·,21µM*

# Screening data deposited in PubChem by National Center for Advancing Translational Sciences (NCATS).
